Assay outcomes (PubChem BioAssay)
In the library only some 4.1% were active in any assay of this set; here they are far more common.
F508del corr – CFTR F508del correction in bronchial cells. CFBE cells, YFP halide quenching; stimulated with forskolin plus potentiator P3; % fluorescence drop versus neutral controls. activity (quench increase), % at 7.58 µM. 350,000 tested, 0.36% active. AID 720511;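 active means mean added fluorescence quench of at least 8% versus neutral control, with both replicates also reaching 8%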;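 further: cells transiently co-express mutant CFTR-F508del with the halide-sensitive YFP; corrector assay measuring rescue of mutant channel to the surface after 24 h compound exposure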
PglD inh – blocks C. jejuni PglD acetyltransferase activity; AID 602405; purified PglD enzyme, DTNB colorimetric CoA detection; 360,000 tested, 0.098% active; inhibition, % at 12.5 µM; in the data active means inhibition above about 16%, passing the limit was not always enough
ALR H2O2 inh – blocks human ALR sulfhydryl oxidase activity; P55789; purified ALR, DTT oxidation, H2O2 HRP-luminol luminescence; inhibition, % (concentration not given with the values); 290,000 tested, 3.8% active; AID 485317;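 active means mean replicate inhibition above about 79%, with every replicate also reaching it, limit read from the data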
Target sequence (P55789 whole entry, looked up): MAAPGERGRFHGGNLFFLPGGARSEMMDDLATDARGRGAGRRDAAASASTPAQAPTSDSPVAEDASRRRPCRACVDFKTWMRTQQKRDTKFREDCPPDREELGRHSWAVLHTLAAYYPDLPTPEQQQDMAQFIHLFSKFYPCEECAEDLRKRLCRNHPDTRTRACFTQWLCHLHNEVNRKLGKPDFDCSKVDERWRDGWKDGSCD
Env fusion inh – inhibitors of HIV Env-mediated cell fusion; HeLa-JRFL Env/CEM21 cell fusion, luciferase; inhibition, % at 12.3 µM; 360,000 tested, 1.1% active;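 active means mean replicate inhibition score of at least 50 and every replicate individually at or above 50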;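 further: 0% = plate neutral controls and 100% = maraviroc near 300 nM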
Casp6 inh – inhibitors of human caspase-6. inhibition, % at 12.5 µM. AID 686996. P55212. purified caspase-6, Z-VEID-R110 cleavage fluorescence. 350,000 tested, 0.53% active;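 active means mean inhibition across replicates at least about 35%, with every replicate also reaching that limit, limit read from the data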;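 further: 0% = median of neutral control wells and 100% = no fluorescence left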
Target sequence (P55212 24-179 limits assumed): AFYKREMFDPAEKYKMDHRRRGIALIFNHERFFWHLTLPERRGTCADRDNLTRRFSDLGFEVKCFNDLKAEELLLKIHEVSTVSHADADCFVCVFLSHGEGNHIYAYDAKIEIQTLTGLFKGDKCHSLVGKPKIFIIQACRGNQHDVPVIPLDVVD
Target sequence (P55212 194-293 limits assumed): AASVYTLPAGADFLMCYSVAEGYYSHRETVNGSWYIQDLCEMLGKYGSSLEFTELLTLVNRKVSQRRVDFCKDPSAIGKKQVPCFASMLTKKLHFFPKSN
NSD2 HMT inh – NSD2 (human) methyltransferase inhibition; NSD2 peptide methylation, AlphaScreen, 120 min; inhibition, % at 12.5 µM; AID 743445; O96028; 310,000 tested, 0.54% active; in the data active means inhibition above about 50%
AlphaScreen art – AlphaScreen assay artifact in NSD2 counter-screen; shares compounds with NSD2 HMT inh; AlphaScreen artifact counterscreen, preloaded methylated H4 peptide; AC35, µM (doses to about 10 µM), inactives show at the highest dose activity change, negative = signal loss; 1,500 tested, 9.4% active; AID 1053174; call rule not given here
* = called active by the depositor; . = no result given; [ ] = another dose, or the depositor's remark.

SMILES | F508del corr | PglD inh | ALR H2O2 inh | Env fusion inh | Casp6 inh | NSD2 HMT inh | AlphaScreen art
C[C@@H]1CN([C@H](C)CO)C(=O)c2cc(C3=CCCCC3)cnc2O[C@@H]1CN(C)C(=O)c1cccc(F)c1 | 1 | 2 | . | 8[16.7 µM] | -1 | . | .
N#C/C(=C\c1ccc(O)c(O)c1)C(=O)Nc1cccc2ncccc12 | 0 | -4 | 99* | 18 | 58* | 115* | 4.8µM*
Cc1ccc(-n2[nH]c(C)c(C=Nc3ccc4[nH]c(=O)[nH]c4c3)c2=O)cc1 | 4 | . | 7 | 3 | -3 | 2 | .
CCNC(=O)[C@H]1[C@H](CO)[C@H]2Cn3c(ccc(-c4ccccc4)c3=O)[C@@H]1N2CCC(F)(F)F | . | 1 | . | -15[16.7 µM] | . | . | .
C[C@H](CO)N1C[C@H](C)[C@H](CN(C)CC2CC2)Oc2ccc(NC(=O)c3ccncc3)cc2CC1=O | 2 | -1 | . | -3[16.7 µM] | -13 | . | .
COC(=O)c1ccc(-n2nnnc2SCC(=O)NCc2cccc(C(=O)O)c2)cc1 | . | -4 | -9 | 24 | . | 107* | 3%
COc1ccc(-n2c(C)ccc2-c2ccccc2)cn1 | 2 | -10 | . | 8 | -1 | 58* | -2%
COc1cccc(-c2nc(CS(=O)(=O)CC(=O)Nc3c(C)cccc3C)c(C)o2)c1 | -4 | 1 | 11 | 13 | 1 | . | .
C=CCOc1ccc(NC(=O)C2CC(=O)N(C(C)C)C2)cc1 (stereo unspecified) | . | 6 | -6 | -121 | . | 56* | 3%
C[C@@H]1CN([C@@H](C)CO)C(=O)c2cc(NC(=O)CCCCCC(=O)Nc3ccccc3N)ccc2O[C@@H](C)CCCCO[C@@H]1CN(C)C(=O)Nc1ccc(C(F)(F)F)cc1 | 1 | 7 | . | 10[16.7 µM] | -1 | . | .
c1ccc(CN2CCN(c3nc(-c4ccccc4)nc(-n4ccnc4)n3)CC2)cc1 | . | -1 | -7 | . | . | 63* | -4%
O=C(C[C@H]1CC[C@H](NC(=O)C2CCOCC2)[C@H](CO)O1)Nc1ccccc1 | 2 | . | . | . | 0 | . | .
CCOC(=O)C1CCN(C(=O)CN(c2ccc(OC)cc2)S(=O)(=O)c2c(C)nn(C)c2C)CC1 | -3 | -1 | . | 4 | 1 | . | .
O=C(C[C@H]1CC[C@H](NS(=O)(=O)c2ccc(F)cc2)[C@H](CO)O1)N1CCC(Cc2ccccc2)CC1 | 2 | 6 | . | 20[16.7 µM] | 3 | . | .
Cc1ccc(C)c(-n2c3nc(=O)[nH]c(=O)c-3cc3cc([N+](=O)[O-])ccc32)c1 | -2 | 4 | -13 | . | 50* | 60* | -8%
C=CCSc1nnc(-c2ccc(Cl)cc2Cl)o1 | . | 0 | -8 | -194 | . | 68* | 11%
COC1=C(Br)C(=O)c2nc(C)ccc2C1=O | 1 | 5 | . | 37 | 95* | 186* | -8%
COc1ccc(S(=O)(=O)Nc2cccc3c2O[C@H](CN(C)CC2CCCCC2)[C@H](C)CN([C@H](C)CO)C3=O)cc1 | 2 | . | . | 6[16.7 µM] | . | . | .
O=C(OC[C@@H]1[C@H]2c3ccccc3OC1(CO)N=C1SCCCN12)c1ccccc1 | 2 | -1 | . | -28[16.7 µM] | -3 | . | .
COc1cc(/C=C2\SC(=S)N(NC(=O)c3ccc(O)c(OC)c3)C2=O)ccc1O | -1 | 0 | . | -9 | 0 | 22 | .
Nc1cc(S(=O)(=O)O)cc2ccc(S(=O)(=O)O)cc12 | -1 | 1 | . | -2 | 57* | 102* | 0%
Cc1[nH]n(-c2ccccc2)c(=O)c1C(C[N+](=O)[O-])c1ccc(F)cc1 (stereo unspecified) | . | . | . | 21 | . | 65* | -2%
Cc1ccc(S(=O)(=O)Nc2ccc3c(c2)C(=O)N([C@@H](C)CO)C[C@@H](C)[C@@H](CN(C)C(=O)Nc2cccc4ccccc24)OCCCC[C@@H](C)O3)cc1 | 2 | -3 | . | -41[16.7 µM] | 2 | . | .
O=C(/C=C/c1ccc(O)c(O)c1)OC1C(O)CC(OC(=O)/C=C/c2ccc(O)c(O)c2)(C(=O)O)CC1O (stereo unspecified) | -1 | 6 | 99* | -1 | 3 | 66* | -11%
O=C(NCc1ccco1)c1cccs1 | . | 3 | . | . | . | -2 | .
SMILES | F508del corr | PglD inh | ALR H2O2 inh | Env fusion inh | Casp6 inh | NSD2 HMT inh | AlphaScreen art
C[C@H]1CCCCO[C@@H](CN(C)S(=O)(=O)c2cccs2)[C@@H](C)CN([C@@H](C)CO)C(=O)c2cc(N(C)C)ccc2O1 | 0 | . | . | -15[16.7 µM] | . | . | .
N#Cc1cccc(-c2ccc3c(c2)[C@@H]2[C@@H](CCN2C(=O)C2CCCCC2)[C@@H](CO)N3)c1 | 1 | -1 | . | . | -2 | . | .
CCNCCC(=O)N1c2ccccc2Sc2ccc(C(F)(F)F)cc21 | 4 | -2 | 5 | -19 | -3 | 78* | -7%
Clc1ccc(CSc2snnc2-c2ccccc2)cc1 | . | 10 | -8 | -83 | . | -1 | .
Cc1ccc(CSc2nnc(Nc3ccc(C)cc3)s2)cc1 | . | 0 | 0 | 37 | 0 | 127* | -6%
CCN1CCN(c2ncnc3scc(-c4ccc(OC)cc4)c23)CC1 | -2 | 2 | . | 23 | -3 | 64* | -4%
CCCNC(=O)C[C@@H]1CC[C@H]2[C@@H](COc3ccc(NC(=O)Cc4ccccc4)cc3C(=O)N2C)O1 | 1 | 7 | . | -1[16.7 µM] | -1 | . | .
CCOc1ccc(N2CC(C(=O)NCCc3c[nH]c4ccc(OC)cc34)CC2=O)cc1 (stereo unspecified) | -2 | 4 | -11 | -11 | 0 | 88* | -3%
CCC(C)C(=O)Nc1ccc(S(=O)(=O)N2CCCC2)cc1 (stereo unspecified) | -4 | 1 | -2 | 3 | -4 | 0 | .
Cc1ccc2nc(Cl)c(C3CC(c4ccco4)=NN3C(=O)CCCC(=O)O)cc2c1 (stereo unspecified) | 1 | . | . | 12 | 10 | 0 | .
COc1ccc(C(=O)Nc2ccc3[nH]ccc3c2)cc1OC | 3 | 6 | -15 | -161 | 1 | 51* | 5%
CCN(CC)CCCNC1=C(Cl)C(=O)c2ccccc2C1=O | 4 | 0 | -406 | 8 | 38* | 112* | -5%
O=C(O)c1ccc(NN=Cc2cc(=O)[nH]c(=O)[nH]2)cc1 | 0 | -13 | . | . | 0 | 0 | .
COc1cc(C2Nc3cccc4cccc(c34)N2)ccc1O | -5 | -7 | -54 | 8 | 3 | . | .
CC(C)(C#N)NC(=O)C1CCCN1S(=O)(=O)c1ccc2ccccc2c1 (stereo unspecified) | -1 | 1 | 0 | 15 | -3 | 109* | -2%
COc1ccc(C)cc1NC(=O)C(Sc1nnnn1C)c1ccccc1 (stereo unspecified) | -1 | 2 | 1 | 27 | 2 | -2 | .
COc1cccc(NC(=O)c2ccc3c(c2)OCCO3)c1 | -2 | -2 | . | 5 | -2 | 113* | -2%
COc1ccc(S(=O)(=O)N(C)C[C@H]2OCCCC[C@@H](C)Oc3ccc(NS(=O)(=O)c4cn(C)cn4)cc3C(=O)N([C@H](C)CO)C[C@@H]2C)cc1 | -2 | 5 | . | -11[16.7 µM] | -1 | . | .
